In all, about 5,500 compounds went through this assay and about 2,000 (36%) were called active. Roughly 18% stayed inconclusive and do not appear here. This is one part of the list. Unmarked numbers belong to inactive results. No stated cut-off is given here; in the data, active means normalized growth mostly below about 0.91 (no sharp cut-off); inconclusive means no clear call, values can overlap the other calls; inactive means mostly above about 0.92.
Assay: chemical genetic growth profiling, strain panel (AID 1159580);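 further: tested at 20 µM; growth read once vehicle control cultures reached saturation at 30 °C; 1 = growth at the plate median or of vehicle wells; lower values mean less growth of the strain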
Settings: S. cerevisiae deletion strains, growth OD
[1] = locus YAL021C, strain ccr4, active compounds read low
[2] = locus YAL026C, strain drs2, active compounds read low
[3] = locus YAL030W, strain snc1, active compounds read low
[4] = locus YBL061C, strain skt5, active compounds read low
[5] = locus YBR009C, strain hhf1, active compounds read low
[6] = locus YBR023C, strain chs3, active compounds read low
[7] = locus YBR171W, strain sec66, active compounds read low
[8] = locus YBR231C, strain swc5, active compounds read low
[9] = locus YBR279W, strain paf1, active compounds read low
[10] = locus YCL011C, strain gbp2, active compounds read low
[11] = locus YCL016C, strain dcc1, active compounds read low
[12] = locus YCL069W, strain vba3, active compounds read low
[13] = locus YCR088W, strain abp1, active compounds read low
[14] = locus YDL005C, strain med2, active compounds read low
[15] = locus YDL040C, strain nat1, active compounds read low
[16] = locus YDR001C, strain nth1, active compounds read low
[17] = locus YDR069C, strain doa4, active compounds read low
[18] = locus YDR137W, strain rgp1, active compounds read low
[19] = locus YDR159W, strain sac3, active compounds read low
[20] = locus YDR297W, strain sur2, active compounds read low
[21] = locus YDR334W, strain swr1, active compounds read low
[22] = locus YDR335W, strain msn5, active compounds read low
[23] = locus YDR392W, strain spt3, active compounds read low
[24] = locus YEL003W, strain gim4, active compounds read low
[25] = locus YEL037C, strain rad23, active compounds read low
[26] = locus YEL061C, strain CIN8 (second series), active compounds read low
[27] = locus YER015W, strain faa2, active compounds read low
[28] = locus YER016W, strain bim1, active compounds read low
[29] = locus YER111C, strain swi4, active compounds read low
[30] = locus YER155C, strain BEM2 (second series), active compounds read low
[31] = locus YFR010W, strain ubp6, active compounds read low
[32] = locus YGL167C, strain pmr1, active compounds read low
[33] = locus YGL173C, strain kem1, active compounds read low
[34] = locus YGL227W, strain vid30, active compounds read low
[35] = locus YGL240W, strain doc1, active compounds read low
[36] = locus YGL253W, strain hxk2, active compounds read low
[37] = locus YHR013C, strain ard1, active compounds read low
[38] = locus YHR027C, strain rpn1, active compounds read low
[39] = locus YHR030C, strain SLT2, active compounds read low
[40] = locus YHR079C, strain IRE1, active compounds read low
[41] = locus YHR142W, strain chs7, active compounds read low
[42] = locus YJL092W, strain hpr5, active compounds read low
[43] = locus YJL095W, strain BCK1 (second series), active compounds read low
[44] = locus YJL095W, strain BCK1, active compounds read low
[45] = locus YJL115W, strain asf1, active compounds read low
[46] = locus YJL129C, strain trk1, active compounds read low
[47] = locus YJL154C, strain vps35, active compounds read low
[48] = locus YJL164C, strain tpk1, active compounds read low
[49] = locus YJL166W, strain qcr8, active compounds read low
[50] = locus YJL187C, strain SWE1, active compounds read low
[51] = locus YJR066W, strain TOR1, active compounds read low
[52] = locus YKL160W, strain elf1, active compounds read low
[53] = locus YKR026C, strain gcn3, active compounds read low
[54] = locus YKR091W, strain srl3, active compounds read low
[55] = locus YLL001W, strain dnm1, active compounds read low
[56] = locus YLL026W, active compounds read low
[57] = locus YLL041C, strain sdh2, active compounds read low
[58] = locus YLR027C, strain aat2, active compounds read low
[59] = locus YLR221C, strain rsa3, active compounds read low
[60] = locus YLR258W, strain gsy2, active compounds read low
[61] = locus YLR262C, strain YPT6 (second series), active compounds read low
[62] = locus YLR320W, strain mms22, active compounds read low
[63] = locus YLR342W, strain FKS1, active compounds read low
[64] = locus YLR357W, strain rsc2, active compounds read low
[65] = locus YLR370C, strain arc18, active compounds read low
[66] = locus YLR384C, strain iki3, active compounds read low
[67] = locus YML120C, strain ndi1, active compounds read low
[68] = locus YMR058W, strain fet3, active compounds read low
[69] = locus YMR125W, strain sto1, active compounds read low
[70] = locus YMR129W, active compounds read low
[71] = locus YMR205C, strain PFK2, active compounds read low
[72] = locus YMR231W, strain pep5, active compounds read low
[73] = locus YNL071W, strain lat1, active compounds read low
[74] = locus YNL183C, strain NPR1, active compounds read low
[75] = locus YNL209W, strain ssb2, active compounds read low
[76] = locus YNL248C, strain rpa49, active compounds read low
[77] = locus YNL322C, strain KRE1 (second series), active compounds read low
[78] = locus YNR049C, strain mso1, active compounds read low
[79] = locus YOR001W, strain rrp6, active compounds read low
[80] = locus YOR070C, strain gyp1, active compounds read low
[81] = locus YOR080W, strain dia2, active compounds read low
[82] = locus YOR083W, strain WHI5, active compounds read low
[83] = locus YOR106W, strain vam3, active compounds read low
[84] = locus YOR231W, strain MKK1, active compounds read low
[85] = locus YOR265W, strain rbl2, active compounds read low
[86] = locus YOR270C, strain vph1, active compounds read low
[87] = locus YOR290C, strain snf2, active compounds read low
[88] = locus YPL051W, strain arl3, active compounds read low
[89] = locus YPL078C, strain atp4, active compounds read low
[90] = locus YPL106C, strain sse1, active compounds read low
[91] = locus YPL240C, strain hsp82, active compounds read low
[92] = locus YPL256C, strain CLN2, active compounds read low

NCCC1CCCC(CCN)N1 (stereo not drawn)
normalized growth (locus YAL013W, strain DEP1, active compounds read low): 1.01 | normalized growth (locus YAL040C, strain CLN3, active compounds read low): 1.01 | normalized growth (locus YCL061C, strain MRC1 (second series), active compounds read low): 1.01 | normalized growth (locus YDR363W, strain ESC2, active compounds read low): 1.01 | normalized growth (locus YER002W, strain NOP16, active compounds read low): 0.995 | normalized growth (locus YGR078C, strain PAC10, active compounds read low): 1.02 | normalized growth (locus YGR229C, strain SMI1, active compounds read low): 1.01 | normalized growth (locus YJR075W, strain HOC1, active compounds read low): 1.01 | normalized growth (locus YNL153C, strain GIM3, active compounds read low): 1.01 | normalized growth (locus YNL175C, strain NOP13, active compounds read low): 1 | normalized growth (locus YNL197C, strain WHI3, active compounds read low): 1 | normalized growth (locus YNL224C, strain SQS1, active compounds read low): 1 | normalized growth (locus YOR083W, strain WHI5 (second series), active compounds read low): 1.01 | normalized growth (locus YPL055C, strain LGE1, active compounds read low): 1.02 | normalized growth (locus YPL241C, strain CIN2, active compounds read low): 1.01

COc1ccc2nc(S(=O)Cc3ncc(C)c(OC)c3C)[nH]c2c1 (stereo not drawn)
normalized growth [1]: 0.795 (active) | normalized growth [2]: 1 | normalized growth [3]: 1.02 | normalized growth [4]: 1.01 | normalized growth [5]: 0.907 (active) | normalized growth [6]: 0.957 | normalized growth [7]: 1.02 | normalized growth [8]: 0.953 | normalized growth [9]: 0.913 (active) | normalized growth [10]: 1.01 | normalized growth [11]: 0.962 | normalized growth (locus YCL061C, strain MRC1, active compounds read low): 1.01 | normalized growth [12]: 1.02 | normalized growth [13]: 1.02 | normalized growth [14]: 1.02 | normalized growth [15]: 1.02 | normalized growth [16]: 1.02 | normalized growth [17]: 0.812 (active) | normalized growth [18]: 0.907 | normalized growth [19]: 0.975 | normalized growth (locus YDR195W, strain ref2): 1.02 | normalized growth [20]: 1.01 | normalized growth [21]: 1.01 | normalized growth [22]: 1 | normalized growth [23]: 0.556 (active) | normalized growth [24]: 1.01 | normalized growth [25]: 1.02 | normalized growth [26]: 1.02 | normalized growth [27]: 0.987 | normalized growth [28]: 1.02 | normalized growth [29]: 1.02 | normalized growth [30]: 0.812 (active) | normalized growth [31]: 0.999 | normalized growth [32]: 1.02 | normalized growth [33]: 1.01 | normalized growth [34]: 1.02 | normalized growth [35]: 0.934 | normalized growth [36]: 1.01 | normalized growth [37]: 0.753 (active) | normalized growth [38]: 1.01 | normalized growth [39]: 0.791 (active) | normalized growth [40]: 0.885 | normalized growth [41]: 1.01 | normalized growth [42]: 1.02 | normalized growth [43]: 1.02 | normalized growth [44]: 0.752 (active) | normalized growth [45]: 1.02 | normalized growth [46]: 0.994 | normalized growth [47]: 1.02 | normalized growth [48]: 0.942 | normalized growth [49]: 0.911 | normalized growth [50]: 0.998 | normalized growth [51]: 0.879 | normalized growth [52]: 0.941 | normalized growth [53]: 1.01 | normalized growth [54]: 1.02 | normalized growth [55]: 1.01 | normalized growth [56]: 0.983 | normalized growth [57]: 1.02 | normalized growth [58]: 0.948 | normalized growth [59]: 0.904 (active) | normalized growth [60]: 0.989 | normalized growth [61]: 0.857 (active) | normalized growth [62]: 0.765 (active) | normalized growth [63]: 1.01 | normalized growth [64]: 1 | normalized growth [65]: 1.02 | normalized growth [66]: 1.03 | normalized growth [67]: 0.975 | normalized growth [68]: 0.999 | normalized growth [69]: 1.01 | normalized growth [70]: 1.03 | normalized growth [71]: 0.915 | normalized growth [72]: 1.01 | normalized growth [73]: 0.702 (active) | normalized growth [74]: 0.86 | normalized growth [75]: 0.98 | normalized growth [76]: 1.02 | normalized growth [77]: 1.03 | normalized growth [78]: 1.02 | normalized growth [79]: 0.996 | normalized growth [80]: 0.897 (active) | normalized growth [81]: 1.01 | normalized growth [82]: 0.984 | normalized growth [83]: 0.857 (active) | normalized growth [84]: 1.04 | normalized growth [85]: 0.995 | normalized growth [86]: 0.994 | normalized growth [87]: 0.991 | normalized growth [88]: 0.846 (active) | normalized growth [89]: 0.989 | normalized growth [90]: 1 | normalized growth [91]: 1.01 | normalized growth [92]: 0.988

COc1ccnc(CS(=O)c2nc3ccc(OC(F)F)cc3[nH]2)c1OC (stereo not drawn)
normalized growth [1]: 0.993 | normalized growth [2]: 1.04 | normalized growth [3]: 1.02 | normalized growth [4]: 1.04 | normalized growth [5]: 0.991 | normalized growth [6]: 1.04 | normalized growth [7]: 1.03 | normalized growth [8]: 1.01 | normalized growth [9]: 1.04 | normalized growth [10]: 1.02 | normalized growth [11]: 1.03 | normalized growth [12]: 1.02 | normalized growth [13]: 1.03 | normalized growth [14]: 1.02 | normalized growth [15]: 1.03 | normalized growth [16]: 1.02 | normalized growth [17]: 1.02 | normalized growth [18]: 1.05 | normalized growth [19]: 0.94 | normalized growth (locus YDR195W, strain ref2): 1.01 | normalized growth [20]: 1.02 | normalized growth [21]: 1.03 | normalized growth [22]: 1.05 | normalized growth [23]: 0.925 | normalized growth [24]: 1.02 | normalized growth [25]: 1.03 | normalized growth [26]: 1.02 | normalized growth [27]: 1.03 | normalized growth [28]: 1.04 | normalized growth [29]: 1.05 | normalized growth [30]: 0.917 | normalized growth [31]: 1.01 | normalized growth [32]: 1.02 | normalized growth [33]: 0.989 | normalized growth [34]: 1.03 | normalized growth [35]: 0.977 | normalized growth [36]: 1.05 | normalized growth [37]: 1.05 | normalized growth [38]: 0.989 | normalized growth [39]: 0.864 | normalized growth [40]: 0.946 | normalized growth [41]: 1.05 | normalized growth [42]: 1.01 | normalized growth [43]: 1.02 | normalized growth [44]: 0.89 | normalized growth [45]: 1.02 | normalized growth [46]: 1.03 | normalized growth [47]: 1.02 | normalized growth [48]: 1 | normalized growth [49]: 0.989 | normalized growth [50]: 1.01 | normalized growth [51]: 0.922 | normalized growth [52]: 1.03 | normalized growth [53]: 1.04 | normalized growth [54]: 1.03 | normalized growth [55]: 0.98 | normalized growth [56]: 1.02 | normalized growth [57]: 1.01 | normalized growth [58]: 1.01 | normalized growth (locus YLR113W, strain HOG1, active compounds read low): 0.926 | normalized growth [59]: 0.982 | normalized growth [60]: 1.04 | normalized growth [61]: 1.01 | normalized growth [62]: 0.936 | normalized growth [63]: 1.02 | normalized growth [64]: 1 | normalized growth [65]: 1.03 | normalized growth [66]: 1.01 | normalized growth [67]: 1 | normalized growth [68]: 1.04 | normalized growth [69]: 1.02 | normalized growth [70]: 1.03 | normalized growth [71]: 1.01 | normalized growth [72]: 1.03 | normalized growth [73]: 1.02 | normalized growth [74]: 0.868 | normalized growth [75]: 1.02 | normalized growth [76]: 1.06 | normalized growth [77]: 1.05 | normalized growth [78]: 1.03 | normalized growth [79]: 1 | normalized growth [80]: 1.02 | normalized growth [81]: 1.04 | normalized growth [82]: 0.995 | normalized growth [83]: 1.02 | normalized growth [84]: 0.953 | normalized growth [85]: 1 | normalized growth [86]: 1.2 | normalized growth [87]: 1.06 | normalized growth [88]: 1 | normalized growth [89]: 1.04 | normalized growth [90]: 1.03 | normalized growth [91]: 1.03 | normalized growth [92]: 0.969

— PubChem BioAssay AID1159580 (chemical genetic matrix, 2015)
